# Reference: PubChem BioAssay AID720550 (National Center for Advancing Translational Sciences (NCATS), 2013)
# Inconclusive results are not listed. Activity calls are given as the source filed them. The call rests on the fitted dose curve; in most records, active means well fitted curve in the direction sought with a large enough effect; inconclusive means small, poorly fitted or top-dose-only effect, or another doubt; inactive means no such curve, though single readings can be large or run the other way.
# Assay: qHTS for Inhibitors of Bloom's syndrome helicase (BLM): Thiazole Orange DNA Binding Counterscreen for SAR.
# Settings: fluorescence; Potency: Thiazole orange DNA displacement; series mostly up to 57.1 µM; activity change, negative = displacement: at the top concentration
# Source text: Human RecQ DNA helicases participate in maintenance of genome stability and DNA repair. While other types of helicases have been explored as targets for drug development, members of the RecQ family have remained less well characterized. Mutations of the Bloom helicase gene have been associated with the rare human genetic disease called Bloom syndrome. […] Moreover, identified inhibitors can be used in cells and animal models to examine the consequences of inhibition on the survival of cancer cells where it has been shown that BLM plays an important role.
# A fluorescence-based, biochemical assay in 1536 well format was developed to evaluate inhibition of BLM DNA unwinding activity. This assay was used to screen the MLPCN library. The resulting compounds were subjected to orthogonal and secondary biochemical assays to triage the initial hits, to classify compounds based on mode of action and to derive structure activity relationships (SARs) of candidate effectors. The Thiazole Orange (ThO) DNA binding (TO-binding) is used to eliminate inhibitors that operate via nonspecific DNA binding. This displacement assay is miniaturized for a 1536-well format and utilizes a ThO dye bound to unlabeled DNA. Inactivation or no significant activity is the desired outcome for this assay.
# NIH Chemical Genomics Center [NCGC]
# NIH Molecular Libraries Probe Centers Network [MLPCN]
# Assay Submitter (PI): Opher Gileadi, Structural Genomics Consortium, University of Oxford, UK
# Compounds were added to a 4 uL mixture of 50 nM DNA and 100 nM ThO via pintool transfer. The fluorescence signal (excitation 480 nm, emission 530 nm) was measured after 15 min incubation at room temperature using the ViewLux CCD imager.
Compound,"activity change, negative = displacement",Potency
CC(C)(C)c1ccc(-c2nnc(NC(=O)Nc3ccc4ccccc4c3)s2)cc1,12.2% (inactive),
O=C(Nc1ccc2ccccc2c1)Nc1nnc(-c2ccccc2Cl)s1,154% (inactive),
N#Cc1ccc(NC(=O)Nc2nnc(-c3ccncc3)s2)cc1,62.4% (inactive),
O=C(Nc1ccc(Cl)c([N+](=O)[O-])c1)Nc1cccc(-c2ccncc2)n1,-18.5% (inactive),
O=C(Nc1nnc(-c2ccncc2)s1)Nc1cccc2ccccc12,1.97% (inactive),
Cc1cc(C)c(-c2nnc(NC(=O)Nc3ccc4ccccc4c3)s2)c(C)c1,10.1% (inactive),
Cc1cc(NC(=O)Nc2nnc(C3CCCCC3)s2)ccc1Cl,100% (inactive),
O=C(Nc1ccc(F)c(C(F)(F)F)c1)Nc1nnc(-c2ccncc2)s1,,inactive
O=C(Nc1ccc(N2CCOCC2)c(F)c1)Nc1nnc(-c2ccncc2)s1,-24.6% (inactive),
CCOC(=O)c1cccc(NC(=O)Nc2nnc(-c3ccncc3)s2)c1,91.3% (inactive),
O=C(Nc1ccc(-c2cn[nH]c2)c(C(F)(F)F)c1)Nc1nnc(-c2ccncc2)s1,35.2% (inactive),
CCOc1ccc(NC(=O)Nc2ccc(-c3nc4ccccc4[nH]3)cc2)cc1,71.7% (inactive),
O=C(Nc1ccc(Cl)c(Cl)c1)Nc1ccnc(-c2ccncc2)n1,558% (inactive),
O=C(Nc1nnc(-c2ccncc2)s1)NC12CC3CC(CC(C3)C1)C2,91.5% (inactive),
O=C(Nc1ccc2ccccc2c1)Nc1nnc(-c2ccncc2)o1,1.59% (inactive),
O=C(Nc1ccc(-n2ccnc2)c(F)c1)Nc1nnc(-c2ccncc2)s1,-6.18% (inactive),
O=C(Nc1ccc(-c2nc3ccccc3[nH]2)cc1)Nc1ccc2c(c1)OCCO2,2.09% (inactive),
O=C(Nc1ccc(Cl)c(Cl)c1)Nc1nnc(Br)s1,146% (inactive),
Cc1cc(NC(=O)Nc2nnc(C3CCCCC3)s2)ccc1Br,138% (inactive),
O=C(Nc1ccc2ccccc2c1)Nc1nnc(-c2ccc(O)cc2)s1,62.3% (inactive),

Compound,"activity change, negative = displacement",Potency
COc1ccc(-c2nnc(NC(=O)Nc3ccc4ccccc4c3)s2)cc1OC,141% (inactive),
O=C(Nc1ccc(Cl)c(Cl)c1)Nc1cccc(-c2ccncc2)n1,-5.13% (inactive),
Cc1cc(NC(=O)Nc2nnc(-c3cccnc3)s2)ccc1Cl,,inactive
CN1CCN(c2nnc(NC(=O)Nc3ccc(Cl)c(Cl)c3)s2)CC1,24.5% (inactive),
O=C(Nc1ccc2ccccc2c1)Nc1nnc(-c2ccc(Cl)cc2Cl)s1,95.4% (inactive),
O=C(Nc1ccc2ccccc2c1)Nc1nnc(-c2ccc(F)cc2)s1,-25.5% (inactive),
O=C(Nc1ccc(Cl)cc1)Nc1nnc(-c2ccncc2)s1,34.7% (inactive),
COc1ccccc1CNC(=O)Nc1nnc(-c2ccncc2)s1,1.57% (inactive),
Cc1cc(NC(=O)Nc2nnc(-c3ccncc3)s2)ccc1C#N,12.5% (inactive),
O=C(Cc1ccc2ccccc2c1)Nc1nnc(-c2ccncc2)s1,12.1% (inactive),
O=C(Nc1ccc(F)c(C(F)(F)F)c1)Nc1nnc(-c2cccnc2)s1,-2.96% (inactive),
N/C(=N\c1nnc(-c2ccncc2)s1)Nc1ccc(F)c(C(F)(F)F)c1,,inactive
O=C(Nc1ccc(Br)cc1)Nc1nnc(-c2ccncc2)s1,62.4% (inactive),
O=C(Nc1cc(C(F)(F)F)cc(C(F)(F)F)c1)Nc1nnc(-c2ccncc2)s1,3.51% (inactive),
O=C(Nc1ccc(Cl)c(Cl)c1)N1CCN(c2ccncc2)CC1,4.41% (inactive),
O=C(Nc1ccc(F)nc1)Nc1nnc(-c2ccncc2)s1,19.6% (inactive),
O=C(Nc1ccc(Cl)c(Cl)c1)Nc1nc(-c2ccncc2)cs1,250% (inactive),
O=C(Nc1ccc(Cl)c(Cl)c1)Nc1ccc(-c2ccncc2)s1,-4.46% (inactive),
COc1ccc(NC(=O)Nc2ccc(-c3nc4ccccc4[nH]3)cc2)cc1OC,-11.4% (inactive),
O=C(Nc1ccc2ccccc2c1)Nc1cccc(-c2ccncc2)n1,1.01% (inactive),
